In PubChem BioAssay (NCI) one finds growth data, which are given here for 40 molecules.

This is part of a sample that, as a whole, favours compounds with a hit. Of some 83,000 tested, about 20% had one in any assay.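 Interpretation: 100, growth as untreated; towards 0, rising growth inhibition; 0, no net growth; 0 to -100, cell death. Compounds scoring below 10 were considered active.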 Activity calls are given as the source filed them.

This experiment deals with NCI-H460 lung. Briefly: NCI-60 one-dose screen, 48 h (100 = growth as untreated, 0 = no growth, -100 = all killed). Particulars: 10 µM unless noted. The protocol:
Growth inhibition of the NCI-H460 human Non-Small Cell Lung tumor cell line is measured as a screen for anti-cancer activity. Cells are grown in 96 well plates and exposed to the test compound for 48 hours. Compounds are tested at a single concentration, which is 10^-5 M for most compounds. The reported endpoint is percent growth (GI% or GIPRCNT), where numbers from 0 - 100% represent growth inhibition, and numbers from -100% - 0 represent cell death. For example, a value of 40 represents 60% growth inhibition. A value of 0 means no net growth occurred over the course of the experiment. A value of -40 indicates 40% of cells at the beginning of the experiment died by the end of the experiment. A value of -100 means all cells are dead at the end of the experiment.
NCI-60 Human Tumor Cell Lines Screen was performed using the standard one-dose NCI protocol, which is described in more detail at https://dtp.cancer.gov/discovery_development/nci-60/default.htm.
Compounds with GIPRCNT values below 10 were considered active. Activity score was based on GIPRCNT using the following formula: […]
Score is 0 for GIPRCNT values of 100 or above, 50 for GIPRCNT values of 0, and 100 for GIPRCNT values of -100.
For `CCCCCCCCSC1=CC(=O)C(OC)=C(OC)C1=O`, the growth is 45.9% (inactive). Then `O=C1C=CC(Nc2ccccc2[N+](=O)[O-])C1Nc1ccccc1[N+](=O)[O-]` (stereo not given), with 59% (inactive); and `CCOC(=O)c1c2c(n3ccc(NC(=O)CCN4CCCCC4)cc13)C(=O)c1ncccc1C2=O`, with -35.9% (active); and `C/C(=C(/c1ccc(O)cc1)c1ccc(OCCN(C)C)cc1)c1ccccc1`, with 93.7% (inactive). Then `Cn1c(=O)c2c(ncn2CC[N+](C)(C)C)n(C)c1=O`, with 109% (inactive). The result for `O=C1CC(c2nc3ccccc3s2)CN1C1CCCCC1` (stereo not given) reads 105% (inactive); that for `CCC(=O)OCc1cccc(OC)c1`, 95.8% (inactive); that for `Cc1ccc2cnc(N)c(C#Cc3cncc(C(=O)Nc4ccc(CN5CCN(C)CC5)c(C(F)(F)F)c4)c3)c2c1`, -78.8% (active). As for `COc1ccc(S(=O)(=O)NCCCNc2cc(-c3c(-c4cccc(OC)c4)nc4sccn34)ccn2)cc1`, the growth is 44.2% (inactive). The result for `O=C(COCc1c(-c2ccccc2)no[n+]1[O-])Nc1ccc(C(=O)/C=C/c2ccc3c(c2)OCO3)cc1` reads 112% (inactive).

As for `C=C(C[n+]1ccccc1)[C@@H]1CC[C@]2(C(=O)OC)CC[C@]3(C)[C@H](CC[C@@H]4[C@@]5(C)CC[C@H](O)C(C)(C)[C@@H]5CC[C@]43C)[C@@H]12`, the growth is 105% (inactive). On to `COc1cc(C2CC(=O)Nc3c2cnn3Cc2ccco2)cc2c1OCCO2` (stereo not given), for which the growth was 76.6% (inactive). Turning to `CNCCCn1c2c(c3ccc([N+](=O)[O-])cc3c1=O)C(=O)c1cc(OC)cnc1-2`, the growth was -70.4% (active).

For `O=c1cc(-c2ccccc2)[nH]c2ccccc12`, the growth is 13.2% (inactive). Regarding `OCC1C2C=CC(C2)C1CO` (stereo not given), the growth was 121% (inactive).

Turning to `COC(=O)[C@H](C(C)C)n1c(=O)c2cc(OC)c(OC)cc2c2cnc3[nH]ccc3c21`, the growth is 41.2% (inactive). Then `ClC1=C2NC=NC2n2c(nnc2-c2ccc(Cl)cc2)N1` (stereo not given), with 106% (inactive); and `COc1ccc(-c2nc(Nc3cc(C)[nH]n3)c3ccccc3n2)cc1`, with 28.5% (inactive).

For the molecule `Nc1nc2ccc(-c3nc4ccc5[nH]ncc5c4c4c3CCC4)cc2s1`, the growth is 2.53% (active). The result for `CCN(CC)c1ccc(/C=C/C2=[N+](C)c3ccccc3C2(C)C)cc1` reads 3.05% (active); that for `COc1cc(/C=N\NC(=O)CN2CCN(c3cc4c(cc3F)c(=O)c(C(=O)N/N=C/c3ccc(O)c(OC)c3)cn4C3CC3)CC2)ccc1O`, 67% (inactive); that for `CC(C)(C)n1cc(-c2ccnc(NCCNS(=O)(=O)c3ccccc3)c2)c(-c2cccc(O)c2)n1`, 36.7% (inactive). The result for `O=C1NC(=O)C(CC(=O)n2c(-c3ccccc3)nc3ccccc32)C(=O)N1` reads 102% (inactive). The result for `CN1CCN(Cc2ccc(NC(=O)c3[nH]ncc3Nc3ccnc4ccsc34)cc2)CC1` reads 8.74% (active); that for `C/C(=C(/c1ccc(O)cc1)c1ccc(OCCN2CCCC2)cc1)c1ccccc1`, 24.7% (inactive).

Turning to `CC[C@]12C=CCN3CC[C@@]4(c5ccc(OC)cc5N(C)[C@H]4[C@@](O)(C(=O)OC)[C@@H]1OC(=O)CCC(=O)N[C@@H](Cc1c[nH]c4ccccc14)C(=O)OC)[C@@H]32`, the growth was 96.6% (inactive). Consider `O=C1c2cc3c(cc2-c2c1c1cc(Cl)c(Cl)cc1c(=O)n2C[C@H](O)CO)OCO3`, for which the growth is -0.391% (active). On to `C[C@@H]1CCC2=C(CCC[C@]2(C)C(=O)O)[C@@]1(C)CCc1ccoc1`, for which the growth was 96.9% (inactive). The result for `COc1cccc(-c2cn3c(ccc4ccccc43)n2)c1` reads 17.8% (inactive); that for `COc1ccc(CCN2CC=Cn3c2nc2ccccc2c3=O)cc1`, 5.96% (active). The result for `COc1ccc(-c2cc(-c3ccc(N(C)C)cc3)nc(NC(=O)c3ccncc3)n2)cc1` reads 99.7% (inactive); that for `N#CC1=C(N)Oc2c(ccc3ccccc23)C1c1cccs1` (stereo not given), 0.254% (active); that for `COc1ccccc1-c1ccc2c(N)c(C(=O)c3ccc4c(c3)OCO4)sc2n1`, 60.2% (inactive). Then `CC(=O)Oc1ccc(Nc2c3ccccc3nc3ccccc23)cc1`, with -26.5% (active). In the case of `Nc1cc2nc3ccccc3sc-2cc1=O`, the growth is 75% (inactive). As for `C=C1CC[C@@H]2[C@](C)(COC(C)=O)[C@H](OC(C)=O)CC[C@@]2(C)[C@@H]1CC(NCc1ccc(F)cc1)C1=CCOC1=O` (stereo not given in full), the growth is 55.2% (inactive). With `CN1CCN(Cc2ccc(NC(=O)c3cncc(C#Cc4cncc5nccnc45)c3)cc2C(F)(F)F)CC1`, the growth was 34.5% (inactive). The result for `COc1cc(OC)c(/C=C/c2cc[n+](C)c3ccccc23)c(OC)c1` reads 4.59% (active).

Take `Cc1cc2cc3cc(C)c(N(C)C)cc3[n+](C)c2cc1N(C)C`: the growth is 10.9% (inactive). As for `COc1cccc(/C=C\C(=O)c2ccccc2)c1`, the growth is 78% (inactive).
